# USP10 inh – inhibitors of human USP10 deubiquitinase. purified USP10, Ub-rhodamine fluorescence, 60 min. inhibition, % at 20 µM. 1.1% of 47,000 active
# OTUD3 block – inhibitors of human OTUD3 deubiquitinase. AID 1645858. Q5T2D3. 0.7% of 47,000 active. inhibition, % at 25 µM. purified OTUD3, Ub-rhodamine fluorescence, 2 h
# UCHL1 inh – inhibitors of human UCHL1 deubiquitinase; P09936; purified UCHL1, Ub-rhodamine cleavage fluorescence; inhibition, % at 20 µM; 0.2% of 47,000 active
# Target sequence (P09936 whole entry, looked up): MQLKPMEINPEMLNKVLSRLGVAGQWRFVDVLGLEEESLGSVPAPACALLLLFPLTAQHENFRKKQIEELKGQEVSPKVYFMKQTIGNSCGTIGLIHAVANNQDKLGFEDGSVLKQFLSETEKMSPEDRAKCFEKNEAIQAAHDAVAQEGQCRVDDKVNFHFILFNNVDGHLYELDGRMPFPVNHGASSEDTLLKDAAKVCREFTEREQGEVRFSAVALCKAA
# USP7 block – blocks human USP7 ubiquitin-rhodamine cleavage; Q93009; purified USP7, Ub-rhodamine cleavage fluorescence; inhibition, % at 20 µM; 0.3% of 47,000 active; AID 1645854
# Numbers without * were called inactive; / = no result shown. The list is not random: actives were taken first. Their share in the collection is about 1.5%. Rule as the data show it: active = inhibition above about 30%; inactive = the rest.
SMILES,USP10 inh,OTUD3 block,UCHL1 inh,USP7 block
Cc1cc(C(F)(F)F)n(-c2ccc(NC(=O)Nc3cccc(C(F)(F)F)c3)cc2)n1,30*,31*,6,5
O=C(O)c1cn(-c2ccccc2)nc1-c1cccc([N+](=O)[O-])c1,5,2,0,-5
CCCCCCCCCCCC(O)CC(=O)N[C@@H](CC(C)C)C(=O)N[C@H](CCC(=O)O)C(=O)N[C@H]1C(=O)N[C@H]([C@@H](C)CC)C(=O)NC(CC(C)C)C(=O)N[C@H](CO)C(=O)N[C@@H](CC(C)C)C(=O)N[C@@H](CC(C)C)C(=O)N[C@H](CO)C(=O)N[C@@H](C(C)C)C(=O)O[C@@H]1C (stereo not given in full),35*,44*,29,39*
CC(C)CCN1C(=O)C2C(C(=O)Nc3ccc(Oc4ccccc4)cc3)C3C=CC2(O3)C1C(=O)NC1CCCCC1 (stereo not given),10,30*,4,-97
COc1cc(C)ccc1NC(=O)COc1cccc2c1OC(C)(C)C2,7,22,6,5
O=C(NCc1ccc2c(c1)OCO2)c1cc2c(s1)CCC2,47*,22,38*,9
COc1ccc(Nc2nc(C(=O)NCc3ccc4c(c3)OCO4)cc3occc23)cc1,33*,-2,7,-6
Cc1ccc(NC(=O)CSc2nccn(-c3ccc(C)c(F)c3)c2=O)cc1F,-3,3,0,-4
O=C(NC(Cc1ccccc1)C(=O)Nc1ccc(-n2cnnn2)cc1)c1ccccc1 (stereo not given),1,-2,2,-6
Cc1ccc(NC(=O)Cn2c(=O)n(CCC(=O)NCCc3ccccc3)c(=O)c3ccccc32)cc1C,32*,13,2,13
O=C(Nc1ccccc1)C1COc2ccccc2C1 (stereo not given),3,0,-3,0
CCOc1ccc2c(c1)c(=O)c(C(=O)c1ccccc1)cn2CC(=O)Nc1ccccc1,29,-5,4,27
Cc1ccccc1-c1nc(NC(=O)COc2ccc(F)cc2)no1,4,2,1,-1
O=C(/C=C/c1ccco1)c1cccc([N+](=O)[O-])c1,32*,47*,19,/
COc1ccc(NS(=O)(=O)c2cc(NC(=O)/C=C/c3ccco3)ccc2N2CCCC2)cc1,17,44*,18,13
Cc1nn(-c2ccccc2)c2c1C1(C(=O)Nc3ccccc31)C(C#N)=C(N)O2 (stereo not given),1,9,4,19
Cc1cc(O)c(Oc2cc(C)cc(O)c2O)c(O)c1,2,34*,0,-81
COc1ccccc1-c1nc(-c2cn(-c3ccc(F)cc3)nn2)no1,33*,8,8,20
COc1cc(O)c2c(O)c3c(cc2c1)C[C@@]1(O)CC(=O)C(C(N)=O)=C(O)[C@@]1(O)C3=O,11,46*,70*,65*
O=C(Nc1ccccc1F)c1cncc(NS(=O)(=O)c2ccccc2)c1,0,6,6,4
Cc1cc(C)cc(NC(=O)C2CC(=O)Nc3nc4ccccc4n32)c1 (stereo not given),40*,4,2,12
CC(OC(=O)c1c2c(nc3ccccc13)CCCC2)C(=O)Nc1ccc(N(C)C)cc1 (stereo not given),14,-18,-1,0
N#Cc1cccc(CN2CC[C@H](c3nc4ccccc4[nH]3)C2)c1,-2,-4,0,-1
CCCCC/C=C/c1c(O)cc(CC=C(C)C)c(O)c1C=O,-12,3,-15,-13
O=C(O)c1ccc2c(c1)C1(CCCCC1)CN2C(=O)CNC(=O)c1cccnc1,-1,-111,-27,-23
SMILES,USP10 inh,OTUD3 block,UCHL1 inh,USP7 block
COc1ccc(NC(=O)c2nnc(C(=O)NCCN3CCCCCC3)s2)cc1,10,34*,6,3
CC(=O)c1cccc(NC(=O)C(C)OC(=O)c2cc3ccccc3[nH]2)c1 (stereo not given),19,33*,1,9
O=C(Nc1cccc(Br)c1)c1cc(-c2cccnc2)n[nH]1,37*,20,11,28
COc1ccc(C)cc1NC(=O)CCN1C(=O)c2cccnc2Sc2ccccc21,0,0,-3,0
COc1cccc(NC(=O)CCn2c(=O)c3cccn3c3ccccc32)c1,0,-41,4,4
COc1ccc(-c2cc3nc([C@H](C)NC(=O)COc4cccc(F)c4)nn3cn2)cc1,12,8,9,12
COc1ccc(OC)c(-n2c(SCC(=O)N3CCc4ccccc43)nnc2-c2cccc(S(=O)(=O)N(C)C)c2)c1,7,32*,10,8
CC1=C(c2ccccc2)S(=O)(=O)N=C1N1CCC(NC(=O)C2CCOC2)CC1 (stereo not given),-2,11,1,5
CCn1cc2c(n1)c(=O)n(Cc1ccccc1)c(=O)n2CC(=O)Nc1ccc(OC)cc1,47*,-3,4,10
Cc1noc(-c2nn(C)c3c2CN(S(=O)(=O)Cc2cccc(F)c2)CC3)n1,-3,-14,-2,1
COc1cc(/C=C/C(=O)OCC(=O)Nc2ccc([N+](=O)[O-])cc2OC)ccc1O,51*,47*,24,34*
Cc1sc(NC(=O)C2(c3ccc(Cl)cc3)CCC2)nc1-c1ccc2c(c1)CCN2C(=O)c1cccc(F)c1,2,-23,-1,14
Cc1ccc(CNC(=O)c2cnc3ccccc3n2)cc1,-5,30*,-2,0
Cn1nc(Cl)c(Cl)c1Oc1ccc(S(=O)(=O)Nc2ccc(Oc3ccc(C(F)(F)F)cn3)c(Cl)c2)cc1,69*,-8,8,25
O=C(NCc1ccc(-c2cccs2)s1)NC(=O)c1cccc(C(F)(F)F)c1,5,18,3,7
Cc1ccccc1NC(=O)Nc1cnc(N2CCCC2)nc1,8,-5,0,-14
Cc1ccc(NC(=O)Nc2ccc(C)n(CC(=O)Nc3ccc(C)c(C)c3)c2=O)cc1,66*,-3,5,43*
CCOc1ccc2c(c1)c(=O)c(C(=O)c1ccc(C)cc1)cn2CC(=O)Nc1ccc(OC)cc1,16,-7,-2,1
CN1CCc2c1nc1ccccc1c2NC(=O)CN1CCN(CCO)CC1,1,-11,-2,0
CCc1nc2c(NC(=O)Cc3c(F)cccc3Cl)cccn2n1,-7,0,-3,-5
COc1cc2c(cc1OC)C(COc1ccc(F)cc1)N(C(=O)c1cccc3ccccc13)CC2 (stereo not given),-3,-2,4,7
COc1ccc(NC(=O)COc2cc(C)nc(-c3ccc(C)cc3)n2)c(OC)c1,30*,10,0,4
O=C1c2c(O)c(Cl)cc3c2[C@@]2(Oc4ccc(O)c5c4[C@]3(O2)[C@@H]2O[C@@H]2C5=O)[C@@H]2O[C@H]12,40*,89*,84*,82*
Fc1cc(F)c2[nH]cc(-c3nnnn3-c3ccc4ccccc4c3)c2c1,31*,13,10,25
CN1CC(=O)N(C2CCCNCC2)Cc2c1ncnc2N1CCCCC1 (stereo not given),-11,-16,0,-2
COc1c(C)c(OC(=O)c2c(C)c(C)c(OC(=O)c3c(C)c(C)c(O)c(C)c3O)c(C)c2OC)c(C)c(C)c1C(=O)O,66*,13,0,5
Cc1ccc(C(=O)O)cc1NC(=O)C(Sc1cccc(NC(=O)c2ccccc2C)c1)c1ccccc1 (stereo not given),37*,49*,2,-6
CCc1cc2c(NC(CC)CN3CCOCC3)ncnc2s1 (stereo not given),-4,-1,0,3
Cc1c(-c2nsc(NC(=O)c3ccc(Cl)cc3)n2)nnn1-c1ccccc1F,43*,27,3,21
